Source: PubChem BioAssay (Pan Lab, Icahn School of Medicine at Mount Sinai)
This excerpt belongs to a sample that is enriched for hits.
ROC1-CUL1 inh – blocks human RBX1-Cullin-1 di-ubiquitin formation. inhibition, % at 10 µM. P62877+Q13616. in vitro K48 di-Ub FRET, acceptor:donor ratio, 45 min. 140,000 compounds, 0.6% hits; in the data active = inhibition above about 25%
* marks the source's active call; other numbers are inactive results.

SMILES | ROC1-CUL1 inh
CCOc1cc(Cl)c(C(C)NC(=O)c2ccccc2OC)cc1OCC (stereo not given) | -3
COc1cc2c(cc1OC)C(=O)CCS2 | 0
CCOc1ccc(N(CC(=O)Nc2ccccc2C(=O)O)S(C)(=O)=O)cc1 | -1
CCCCc1ccc(NC(=S)NCCSc2ccc(Cl)cc2)cc1 | -9
Cc1ccc(C(=O)O)cc1-n1c(C)ccc1C | 96*
Cc1c(-c2nnnn2-c2ccc(I)cc2)cnc2ccccc12 | 9
CN1/C(=C\C=C2/SC(=S)NC2=O)C(C)(C)c2ccccc21 | 34*
COc1cc(/C=C2\C(=O)NN(c3ccccc3)C2=O)cc(Br)c1OCc1ccc(C)cc1 | 8
Cc1ccc(N2C(=O)NC(=O)/C(=C\c3cccs3)C2=O)cc1C | -8
COC(=O)[C@@H]1CCCN1Cc1ccc2c(c1)CN(Cc1ccc(OC)c(OC)c1Cl)CCO2 | 2
CCc1c2c(nc3sc(C(=O)Nc4ccc(OC)cc4)c(N)c13)CC(C)(C)CC2=O | 4
CCCNC(=O)c1nnn(-c2cc(Cl)ccc2OC)c1C | 4
C=CCOc1ccc(Br)cc1/C=C1/SC(=O)NC1=O | -11
CN1CCc2nc3sc(C(=O)Nc4ccc(OC(F)(F)F)cc4)c(N)c3cc2C1 | 3
Cc1ccccc1C(C(=O)NCc1cccnc1N(C)C)N(C)C (stereo not given) | 14
CC(=O)n1c(=O)c(=C2SCCCCS2)n(C(C)=O)c(=O)c1=C1SCCCCS1 | -1
O=C1C=C2c3ccccc3-c3ccccc3N2C(=O)C1c1ccccc1 (stereo not given) | 5
O=C1ON=C(c2ccccc2)/C1=C/c1ccc(Br)s1 | -5
CCOc1cc(C2c3c(n[nH]c3-c3ccc4c(c3)OCO4)OC(=N)C2C#N)ccc1OC (stereo not given) | 2
O=S(=O)(c1c(F)c(F)c(F)c(F)c1F)C(F)F | 103*
Cc1nn(Cc2ccc(C(=O)NC3C4CC5CC(C4)CC3C5)o2)c(C)c1Cl (stereo not given) | -3
O=C1NC(=S)S/C1=C/c1ccccn1 | -4
Cc1ccc(NC(=O)CN2C(=O)S/C(=C\c3ccc(N4CCOCC4)cc3C)C2=O)c(C)c1 | -7
O=C1NN(c2cccc(F)c2)C(=O)/C1=C\c1cccc(OC(=O)c2cccs2)c1 | 27*
N#CC1=c2s/c(=C\c3ccccc3C(F)(F)F)c(=O)n2C(=N)C(C#N)C1c1ccccc1C(F)(F)F (stereo not given) | 4
SMILES | ROC1-CUL1 inh
Nc1nc2cc3nsnc3cc2s1 | 0
Cn1c(N)c(Cc2ccccc2)c2ccccc21 | -2
N#CC1C(=N)S/C(=C/c2ccco2)C1=N (stereo not given) | 24
Cc1[nH]n(-c2ccccc2)c(=O)c1CCc1ccccc1 | -4
COc1ccc(Br)cc1/C=C1/C(=O)NN(c2cccc(Cl)c2)C1=O | 89*
CC(=O)C(C(C)=O)C1=CC(=O)C(=O)c2ccccc21 | 103*
O=C(Cc1cccs1)Nc1ccccc1O | -6
CCOc1ccc(N2C(=O)/C(=C/c3cccn3-c3cccc(C(=O)O)c3)C(=O)NC2=S)cc1 | 19
CCOc1cc2c(cc1OCC)C(c1ccccc1OC)CC(=O)N2 (stereo not given) | 10
O=C(CSc1nc2ccccc2nc1SCC(=O)c1ccccc1)c1ccccc1 | -4
Cc1ccc(F)cc1CNC(=O)c1cc(CN2CCOCC2)on1 | -2
Cc1ccc(-c2nc3ccccc3s2)cc1NC(=O)c1ccccc1[N+](=O)[O-] | -1
COc1ccc(C(=O)Nc2ccc3c(c2)C(=O)N(C2CCCCC2)C3=O)cc1 | 11
COc1ccc(CNc2nc3c(-c4cccc(F)c4)nnn3c3ccccc23)cc1 | 2
COc1cc(/C=C2\C(=O)NN(c3ccc(Cl)c(Cl)c3)C2=O)cc(Br)c1O | 7
CN1CCc2c([nH]c3ccccc23)C1c1nc2ccccc2n1C (stereo not given) | 3
CCc1ccc(N2NC(=O)/C(=C/c3ccc(OC(=O)c4cccs4)c(OC)c3)C2=O)cc1 | 8
COc1cc(/C=C2/C(=O)NN(c3ccccc3)C2=O)cc(OC)c1O | 10
CCCCCCCC(=O)Nc1ccc(N(C)C)cc1 | -1
CCC1CCc2c(sc(NC(=O)c3cc(-c4ccco4)nc4ccccc34)c2C(N)=O)C1 (stereo not given) | 43*
CCOC(=O)N1CCN(C(=O)c2ccc3c(c2)CC(C)N3S(C)(=O)=O)CC1 (stereo not given) | 8
Cn1c(SCCc2ccccc2)nc2c(c1=O)C1(CCCC1)Cc1ccccc1-2 | -5
CCOc1cc(/C=C2\C(=O)NN(c3ccc(C)c(Cl)c3)C2=O)c(Br)c(Br)c1O | 100*
COC1=CC(=Cc2c(N)n3nc(-c4ccccc4Cl)sc3nc2=O)C=CC1=O | 60*
CCOC(=O)c1cccc(-n2c(C)cc(C=C3C(=O)N(C)C(=O)N(C)C3=O)c2C)c1 | 4
SMILES | ROC1-CUL1 inh
COc1cc(/C=N/Nc2nnnn2-c2cccc3ccccc23)ccc1C | -4
CO[C@H]1[C@H](NC(=O)c2ccccn2)c2ccccc2C12CCN(C(=O)CC1=CCCCC1)CC2 | -2
COc1cc(/C=C2/C(=O)N(c3ccc(Cl)c(Cl)c3)N=C2C)cc(OC)c1OC | -3
CCCCCCOc1ccccc1/C=C1\C(=O)N(c2ccc([N+](=O)[O-])cc2)N=C1c1ccccc1 | -1
CC(=O)c1coc2ccc3ccccc3c2c1=O | 6
COc1ccc(C(=O)C2C(=O)C(=O)N(CCCN(C)C)C2c2ccc(C)cc2)cc1OC (stereo not given) | -8
CCNC(=O)N1CCOC(Cc2ccccc2Cl)C1 (stereo not given) | 5
COc1cc(/C=C2\C(=O)NN(c3ccccc3)C2=O)cc(Cl)c1OCCCOc1ccc(C)cc1 | 92*
c1ccc(OCc2nn3c(-c4ccccc4)nnc3s2)cc1 | -5
CCOc1ccc(/C=C2\C(=O)NC(=S)N(c3cccc(C)c3C)C2=O)cc1 | -1
COc1cccc(C(=O)Oc2ccc(C(C)=O)cc2)c1 | -4
CCN(Cc1cnn(CC)c1)CC1CCCN(CCc2cccc(OC)c2)C1 (stereo not given) | -7
COc1cccc(C=C2C(=O)N(C)C(=O)N(C)C2=O)c1 | -4
CCc1ccccc1N1C(=O)/C(=C/c2cccn2-c2ccc(Cl)cc2)C(=O)NC1=S | 36*
CCCCCCCC1=NN2C(=N)/C(=C/c3ccc(-c4ccc(Cl)cc4)o3)C(=O)N=C2S1 | 3
O=C1/C(=C/c2ccoc2)CCC/C1=C\c1ccoc1 | 97*
Nc1c(C(=O)Nc2ccccc2C(F)(F)F)sc2nc3c(cc12)CCCCCC3 | -8
CCCCCC1=NN2C(=N)/C(=C\c3ccc([N+](=O)[O-])o3)C(=O)N=C2S1 | 101*
CCc1cccc2c(/C=C3\C(=O)NC(=S)N(Cc4ccco4)C3=O)cn(CC(N)=O)c12 | 74*
CC(Sc1nc(-c2ccccc2)c(-c2ccccc2)[nH]1)C(=O)O (stereo not given) | -3
Cc1ccccc1CN1CC[C@@H](N2CCC(O)CC2)[C@H](O)C1 | 0
O=C1C2=CC(C=NCC(O)CO)C(=O)N2c2ccccc21 (stereo not given) | 25*
O=C(O)CN1C(=O)/C(=C\c2ccccc2Sc2ccc(Cl)cc2)SC1=S | 103*
O=C(c1ccc(-c2cccc(-c3ccn[nH]3)c2)o1)N1CCCCC1 | 3
COc1cc(/C=C2/C(=O)NN(c3ccccc3)C2=O)ccc1OCC(=O)Nc1cccc(C)c1 | -2
O=C(CCCc1ccccc1)Nc1ccc(C(=O)Nc2ccc(F)cc2)cc1 | -9
